# Reference: PubChem BioAssay AID1850 (Southern Research Specialized Biocontainment Screening …, 2009)
# The campaign covered roughly 310,000 compounds. About 1,000 (0.32%) were called active. These entries were drawn from the full list. Measured potencies and affinities stand elsewhere. Unmarked numbers belong to inactive results. No rule for the calls is given here.
# Assay: Inhibition of PhoP regulon, Salmonella typhi GFP reporter cells, confirmation, 4 h (AID 1850);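 also: 0% = induced wells with vehicle and 100% = uninduced wells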
# Details: Salmonella Typhi PhoP-promoter GFP reporter, fluorescence, at 50 µM, active compounds read high
row,Structure (SMILES),inhibition [%]
1,CC1(C)CC(=O)C2=C(C1)OC(N)=C(C#N)C21C(=O)N2CCCc3cccc1c32 (stereo unspecified),-2.22
2,CN(C(=O)COC(=O)c1ccc2[nH]c3c(c2c1)CCCC3)C1CCS(=O)(=O)C1 (stereo unspecified),-8.01
3,Cc1ccc(OCCCCN2CCC(C)CC2)cc1,15.9
4,COc1cc(CNCc2ccccc2)cc(Cl)c1OC,4
5,CCOc1cc(CNCCc2ccc(S(N)(=O)=O)cc2)cc(Cl)c1OCc1ccccc1,13
6,COc1cc(CNC(C)(C)CO)cc(Br)c1OCc1ccc(Cl)cc1Cl,0.08
7,CCOc1cc(CNCCO)cc(Br)c1OCc1ccc(Cl)cc1Cl,8.42
8,CC(C)c1ccc(Nc2c([N+](=O)[O-])c(=O)n(C)c3ccccc23)cc1,2.08
9,Cc1ccc2nsnc2c1S(=O)(=O)NCc1ccncc1,-2.24
10,Cc1onc(-c2ccccc2)c1-c1nnc(-c2ccccc2C(F)(F)F)o1,0.63
11,C=CCN(c1nc(C)cc(OC)n1)S(=O)(=O)c1ccc(C)cc1,0.2
12,CC(C)(C)c1nnc(NC(=O)c2cccs2)s1,10.7
13,CN1CCN(c2ccc(C(F)(F)F)cc2N)CC1,2.28
14,Cc1nc2cc(C(F)(F)F)ccc2n1C,1.93
15,O=C(Nc1ccccc1C(=O)Nc1ccccn1)c1cc(F)c(F)cc1Cl,-1.17
16,Cc1ccc[n+](-c2nc3ccccc3nc2[N-]S(=O)(=O)c2ccccc2)c1,-11.4
17,O=C(/C=C/c1ccc2c(c1)OCO2)c1cccnc1,0.98
18,O=C(Cn1nc(C(F)(F)F)c2c1CCC2)Nc1ccccc1C(F)(F)F,-9.91
19,CC1CCC(C(C)C)C(OC(=O)C[n+]2cc(-c3ccc(Cl)cc3)n3c2CCCCC3)C1 (stereo unspecified),10.8
20,COc1ccc(-c2c[n+](CC(=O)OC3CC(C)CCC3C(C)C)c3n2CCC3)cc1 (stereo unspecified),1.91
21,Cn1c(NC(=O)C[n+]2cc(-c3ccc(Cl)cc3)n3c2CCC3)cc(=O)n(C)c1=O,11.1
22,O=C(C[n+]1cc(-c2ccc(Cl)cc2)n2c1CCCCC2)c1ccccc1,1.54
23,CCc1ccc(Nc2nnc(SCc3cc(=O)n4ccsc4n3)s2)cc1,-7.77
24,CCCCNCCCOc1cc(Cl)ccc1Cl,6.78

row,Structure (SMILES),inhibition [%]
1,CCCCNCCCOc1cccc(Cl)c1,2.53
2,O=C(NCCO)c1cccc(Cl)c1,-3.96
3,O=C1CCC([N+](=O)[O-])C(c2cc3c(cc2Cl)OCO3)N1 (stereo unspecified),3.32
4,COC(=O)c1cc(C(=O)c2ccc(Cl)cc2)n2c(=O)/c(=C\N(C)C)sc12,4.66
5,O/N=C/c1ccc(OCc2ccccc2)c(Br)c1,17.4
6,O/N=C/c1ccc(OCc2ccccc2F)c(Cl)c1,-2.37
7,Cc1cc(C)cc(NC(=O)CSc2nc3ccccc3nc2N2CCCC2)c1,11.5
8,CN(C)CCCNc1c2c(nc3ccccc13)CCC2,5.26
9,OCCNc1c2c(nc3ccccc13)CCCC2,-3.18
10,OCCNc1c2ccccc2nc2ccccc12,11.8
11,Fc1cccc(NCCc2c[nH]c3ccccc23)n1,3.37
12,CNCCc1c[nH]c2ccccc12,10.1
13,CN(C)CCCNc1nc(-c2ccccc2)nc2ccccc12,-2.17
14,N#CCCN(C(=O)COC(=O)c1ccc(CNS(=O)(=O)c2ccc(F)c(Cl)c2)cc1)c1ccc(F)cc1,-2.96
15,Cc1ccc(CNC(=O)C2CCCN(c3nn4c(=O)cc(C)nc4s3)C2)cc1 (stereo unspecified),-0.07
16,CCC1=C2CC[C@H]3C(=O)N(C)C(=O)[C@H]3[C@H]2[C@@]2(Cc3ccccc3)C(=NCC(=O)OC)OC(=O)N2C1=O,-11.3
17,CC(Sc1nnc(-c2ccccc2Br)o1)C(=O)N1CCOCC1 (stereo unspecified),0.36
18,O=C(NCC1CCCO1)c1cccc(NC(=O)c2ccc(Br)cc2)c1 (stereo unspecified),-6.91
19,CC(C)c1ccc(NC(=O)CSc2nc3ccsc3c(=O)n2Cc2ccc(C(=O)O)cc2)cc1,-12
20,COC(=O)CC1=C(C(=O)OC)C(c2ccc3c(c2Cl)OCO3)C(C#N)=C(N)O1 (stereo unspecified),-2.85
21,CCC(=C(c1ccc(OC)cc1)c1ccc(OC)cc1)c1cn(CC(O)CN(CCO)CCO)c2ccccc12 (stereo unspecified),1.98
22,COc1ccccc1-n1c(SCC(=O)Nc2ccc(F)cc2)nc2c(c1=O)SCC2,4.39
23,C=CCn1c2ccccc2n2nc(C)c(=O)nc12,5.77
24,COc1ccc(/C=C/C(=O)NCCCc2ccccc2)cc1,2.3

row,Structure (SMILES),inhibition [%]
1,COc1ccc(NC(=O)Cc2ccccc2)cc1,-3.71
2,CCNC(=S)N1CCNC(=O)C1CC(=O)OC (stereo unspecified),-0.49
3,C=CCSC(=S)NC1CCS(=O)(=O)C1 (stereo unspecified),4.24
4,CCCSC(=S)NC1CCS(=O)(=O)C1 (stereo unspecified),14.2
5,COCCSc1nnc(NC(=O)C2CCCO2)s1 (stereo unspecified),-16.4
6,Oc1c(C(c2ccccn2)N2CCCCC2)cc(Cl)c2cccnc12 (stereo unspecified),20.3
7,CN1CCN(C(c2ccc(C(F)(F)F)cc2)c2cc(Cl)c3cccnc3c2O)CC1 (stereo unspecified),2.9
8,CC(=O)NC(c1ccc(C)cc1)c1cc(Cl)c2cccnc2c1O (stereo unspecified),-5
9,CCN1CCN(C(c2ccc(C(F)(F)F)cc2)c2ccc3cccnc3c2O)CC1 (stereo unspecified),-8.31
10,CN1CCN(C(c2cccnc2)c2ccc3cccnc3c2O)CC1 (stereo unspecified),4.05
11,Oc1c(C(c2ccccn2)N2CCC(Cc3ccccc3)CC2)cc(Cl)c2cccnc12 (stereo unspecified),-1.4
12,Oc1c(C(c2ccc(Cl)cc2)N2CCCC2)cc(Cl)c2cccnc12 (stereo unspecified),-16.5
13,CN1CCN(C(c2ccccn2)c2cc(Cl)c3cccnc3c2O)CC1 (stereo unspecified),-16.9
14,CCOCCOC(=O)c1ccc(-n2cncn2)nc1,19.6
15,Cn1c(NC(=O)CC2CCCCC2)cc(=O)n(C)c1=O,-13.1
16,C/C(=N\Nc1nc2ccccc2[nH]1)c1ccc2c(c1)OCCO2,11.8
17,COc1ccc(Br)cc1C(=O)NC(=S)Nc1c(C)n(C)n(-c2ccccc2)c1=O,14.4
18,CC1(c2ccccc2)NC(=O)N(CC(=O)NCCC2=CCCCC2)C1=O (stereo unspecified),0.28
19,CCC[C@@H](CNC)NC[C@H](Cc1ccccc1)NCCCCc1ccccc1,3.99
20,O=C(CC12CC3CC(CC(C3)C1)C2)NC(Cc1ccccc1)C(=O)O (stereo unspecified),-9.42
21,CNC[C@H](CC1CCCCC1)NC[C@H](CO)NCCc1cccc(C(F)(F)F)c1,10.8
22,CCC[C@@H](CN[C@@H](CNC)C(C)C)NCCCCc1ccccc1,16.7
23,CNC[C@H](CC1CCCCC1)NC[C@H](NCCC1CCCC1)[C@H](C)O,22.8
24,CNC[C@H](CC1CCCCC1)NC[C@H](CO)NCC1(c2ccccc2)CC1,-8.16

row,Structure (SMILES),inhibition [%]
1,CC(C)n1nc(C(=O)OCC(=O)N(C)C2CCS(=O)(=O)C2)c2ccccc2c1=O (stereo unspecified),-1.06
2,COCCn1c(SCc2cccc(F)c2)nc2cc(C(=O)OC)ccc2c1=O,6.64
3,O=C(c1cc(-c2cccc(O)c2)on1)N1CCCCCC1,14.9
4,CN(C)S(=O)(=O)c1cccc(NC(=O)COc2ccc(C(=O)c3ccccc3)cc2)c1,-35.4
5,COc1ccc(CCn2c(-n3nc(C)cc3C)nc3c2c(=O)[nH]c(=O)n3C)cc1,0.46
6,O=C(NCC(=O)N1CCCCC1)c1ccc(Br)o1,20.3
7,N#C/C(=N\Nc1ccc(S(=O)(=O)N2CCOCC2)cc1)C(N)=S,6.96
8,O=C(Nc1ccc(SC(F)F)cc1)C1CC(=O)N(Cc2ccccc2)C1 (stereo unspecified),17.5
9,OCC1(Cc2ccc(Cl)cc2)CCN(Cc2ccc(F)c(F)c2)CC1,1.77
10,CCn1c(=O)n(CC)c2cc(NC(=O)c3ccccc3Cl)ccc21,-4.48
11,C/C(CC(=O)Nc1ccc2c(c1)OCO2)=N\NC(=O)OC(C)(C)C,1.68
12,Cc1ccc(C(=O)Nc2cccc(NC(=O)c3cccs3)c2)c(C)c1,-6.14
13,Cc1cc(C)c(S(=O)(=O)NCCCn2ccnc2)c(C)c1,-3.5
14,CCCCC[n+]1cccc2c3ccccc3ccc21,0.18
15,CCCCCCCCCCCCCCCC[n+]1cccc2ccccc21,-4.68
16,Cc1ccc(-c2c[n+](CC(=O)N3c4ccccc4Sc4ccccc43)c3n2CCC3)cc1,6.09
17,COc1ccc(-c2c[n+](CC(=O)N3c4ccccc4Sc4ccccc43)c3n2CCC3)cc1,18.6
18,O=C(C[n+]1cc(-c2ccc(F)cc2)n2c1CCC2)N1c2ccccc2Sc2ccccc21,-2.79
19,O=C(C[n+]1cc(-c2ccccc2)n2c1CCC2)N1c2ccccc2Sc2ccccc21,13.9
20,CC/C(=N\NC(=O)c1ccncc1)C12CC3CC(CC(C3)C1)C2,8.69
21,CCOC(=O)N1CCC(=NNC(=O)COc2ccc(C#N)cc2)CC1,-4.18
22,COc1ccc(OC)c(CCNC(=O)c2sc3nc4n(c(=O)c3c2C)CCC4)c1,4.26
23,Cc1ccc(/C=N/NC(=O)c2ccoc2C)s1,0.98
24,Cc1occc1C(=O)N/N=C/c1ccc(Br)s1,1.4
